Hits are enriched below; roughly 19% of the tested compounds scored in any of these assays.
DT40 TDP1 no CPT – qHTS for Inhibitors of human tyrosyl-DNA phosphodiesterase 1 (TDP1): qHTS in cells in absence of CPT; Potency, µM (highest dose often 46.2 µM), for inactives: at the highest dose activity change, negative = growth inhibition, actives largely listed as inhibitors; AID 686978, 2013; DT40 Tdp1-/- hTDP1 cells, no CPT, ATP luminescence, 48 h; hit rate 15% among 420,000; note: potency is the fitted concentration of half-maximal effect; nearly all actives have a fitted effect of over 55% in size
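Growth kinetics read by CellTiter-Glo luminescence after ≥48 hr at 37 °C. Cells: DT40 Tdp1-/- stably carrying human TDP1, 400 per well, compound exposure in the absence of CPT (DMSO vehicle).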
TDP1 cell CPT – qHTS for Inhibitors of human tyrosyl-DNA phosphodiesterase 1 (TDP1): qHTS in cells in presence of CPT | hit rate 12% among 420,000 | chicken DT40 Tdp1-/-;hTDP1 cells + 20 nM CPT, ATP luminescence, 48 h | Potency, µM (highest dose often 46.2 µM), for inactives: at the top dose activity change, negative = growth inhibition, actives largely listed as inhibitors; note: potency is the fitted concentration of half-maximal effect; nearly all actives have a fitted effect of over 55% in size
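Chicken DT40 Tdp1-/- cells stably complemented with human TDP1 were seeded at 400 cells/well in medium containing 20 nM camptothecin, exposed to pin-transferred compounds, and grown at 37 °C for at least 48 hr. Viability was read as ATP luminescence.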
HT1080-NT tox – qHTS for induction of synthetic lethality in tumor cells producing 2HG: qHTS for the HT-1080-NT fibrosarcoma cell line. Potency, µM (doses to about 46.1 µM), inactives show at the top dose activity, negative = less viability, hits mostly cytotoxic. HT-1080-NT fibrosarcoma viability, CellTiter-Glo ATP luminescence, 48 h. hit rate 1.6% among 360,000;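 note: NT is the 2HG producing partner of a matched IDH1 knockdown line; potency is the fitted concentration of half-maximal effect; 0% = DMSO-treated cells and -100% = media-only wells without cells; nearly all actives have a fitted effect of over 55% in size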
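Compounds were tested in concentration-response format on HT-1080-NT cells for 48 hours at 37 degrees C. Cell viability came from CellTiter-Glo luminescence; curves were classified by r2, response magnitude and activity.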
HT1080 IDH1KD tx – qHTS for induction of synthetic lethality in tumor cells producing 2HG: qHTS for the HT-1080-IDH1KD cell line | HT-1080 IDH1 knockdown viability, ATP luminescence, 48 h | Potency, µM (highest dose often 46.1 µM), for the others: at the top dose activity, negative = toxicity, most hits filed as cytotoxic | hit rate 2% among 360,000;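 note: potency is the fitted concentration of half-maximal effect; 0% = DMSO wells and -100% = cell-free medium wells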
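IDH1KD HT-1080 cells, 750/well, RPMI + 5% FBS; compound pinned after 2 h settling; 48 h, 37 °C; CellTiter-Glo luminescence; % activity normalised to DMSO and no-cell wells; curves fitted, classed by r2 and efficacy.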
IL-1B inflam inh – qHTS for Inhibitors of Inflammasome Signaling: IL-1-beta AlphaLISA Primary Screen | THP-1 LPS/ATP IL-1B secretion, AlphaLISA, 16 h; stronger effect = lower value | activity change, % at 57.5 µM | hit rate 4.7% among 360,000; in the data active = activity change below about -50%; inconclusive = mostly about -30% to -49%
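Secreted IL-1B measured by AlphaLISA bead assay after 16 h compound exposure of THP-1 cells; compounds (final up to 57.5 uM) added 1 h before LPS (250 ng/mL) and ATP (1.25 mM) stimulation; lower signal means less secretion.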
* marks the source's active call; other numbers are inactive results. Unless noted, calls come from the whole dose curve; as a rule, active = well fitted curve in the direction sought with a large enough effect; inconclusive = small, poorly fitted or top-dose-only effect, or another doubt; inactive = no such curve, though single readings can be large; an effect the other way counts as inactive or inconclusive. Unless noted, % is set by controls: 0 for no effect and ±100 for the full control effect.

`CCc1ccccc1N1CC23C=CC(O2)C(C(=O)O)C3C1=O` (stereo not drawn) gave DT40 TDP1 no CPT -22%, TDP1 cell CPT 18µM*, HT1080-NT tox 13%, HT1080 IDH1KD tx -2% and IL-1B inflam inh -9.
`COc1ccccc1OCCn1nc2ccccc2c1OC` gave DT40 TDP1 no CPT inconclusive, TDP1 cell CPT -5%, HT1080-NT tox 14%, HT1080 IDH1KD tx 7% and IL-1B inflam inh -15.
Cc1ccc(NC(=O)CSCC(=O)N(C)CC(=O)Nc2cccc(F)c2)cc1 was read as DT40 TDP1 no CPT -22%, TDP1 cell CPT 12%, HT1080-NT tox 6%, HT1080 IDH1KD tx 7% and IL-1B inflam inh 8.
For Cc1cc(C)c2[nH]c(=O)c(C(c3nnnn3Cc3ccc4c(c3)OCO4)N3CCC(C)CC3)cc2c1 (stereo not drawn) the results were DT40 TDP1 no CPT 16µM*, TDP1 cell CPT inconclusive, HT1080-NT tox 16%, HT1080 IDH1KD tx 12% and IL-1B inflam inh -22.
For COc1ccc(S(=O)(=O)Nc2ccc(NC(C)=O)cc2)cc1[N+](=O)[O-] the results were DT40 TDP1 no CPT -12%, TDP1 cell CPT 13%, HT1080-NT tox 9%, HT1080 IDH1KD tx 18% and IL-1B inflam inh 6.
CN(CC(=O)Nc1ccc(N2CCOCC2)cc1)C(=O)CCCOc1ccc(Cl)cc1Cl was read as DT40 TDP1 no CPT inconclusive, TDP1 cell CPT 9.2µM*, HT1080-NT tox inconclusive, HT1080 IDH1KD tx -28% and IL-1B inflam inh -17.
For CCOC(=O)N1CCN(C(=O)/C=C/c2ccc(OC)cc2)CC1 the results were DT40 TDP1 no CPT 3%, TDP1 cell CPT -5%, HT1080-NT tox 9%, HT1080 IDH1KD tx -2% and IL-1B inflam inh -3.
`CCOc1cc(/C=C/c2cc(C(=O)O)c3ccccc3n2)ccc1O` gave DT40 TDP1 no CPT -8%, TDP1 cell CPT -3%, HT1080-NT tox -6%, HT1080 IDH1KD tx 0% and IL-1B inflam inh 0.
Screening Cn1c(NCc2ccccc2F)nc2cc(-c3cccc(C(F)(F)F)c3)sc2c1=O returned DT40 TDP1 no CPT 15µM*, TDP1 cell CPT 13µM*, HT1080-NT tox 26%, HT1080 IDH1KD tx 29% and IL-1B inflam inh 26.
`Cc1ccc(NC(=O)c2cc3c(=O)n(Cc4ccco4)ccc3nc2C)cc1C` gave DT40 TDP1 no CPT inconclusive and TDP1 cell CPT 26µM*.
O=C(Nc1ccccc1)Nc1ccc(-n2ccc(C(F)(F)F)n2)cc1 was read as DT40 TDP1 no CPT 18µM*, TDP1 cell CPT inconclusive, HT1080-NT tox 1%, HT1080 IDH1KD tx -22% and IL-1B inflam inh inconclusive.
Screening O=C(NCc1ccc(N2CCCC2=O)cc1)Nc1cccc(Cl)c1 returned DT40 TDP1 no CPT inconclusive, TDP1 cell CPT -26%, HT1080-NT tox -3%, HT1080 IDH1KD tx -24% and IL-1B inflam inh -61*.
For COc1ccccc1-n1cc(CN2CCc3onc(-c4ccc(Br)cc4)c3C2=O)nn1 the results were DT40 TDP1 no CPT inconclusive, TDP1 cell CPT inconclusive, HT1080-NT tox -22%, HT1080 IDH1KD tx -22% and IL-1B inflam inh -24.
Cc1ccc(S(=O)(=O)N2CCN(Cc3cc(=O)n4nc(-c5ccccc5Cl)sc4n3)CC2)cc1 was read as DT40 TDP1 no CPT -17% and TDP1 cell CPT -2%.
Screening Cc1cccc2nc(CSC(=N)N)c(Br)n12 returned DT40 TDP1 no CPT inconclusive, TDP1 cell CPT inconclusive, HT1080-NT tox inconclusive, HT1080 IDH1KD tx inconclusive and IL-1B inflam inh -68*.
`COc1cc(NC(=O)Cn2c(SCc3ccc(F)cc3)nc3cccnc32)cc(OC)c1` gave DT40 TDP1 no CPT -23% and TDP1 cell CPT -10%.
O=C(CN1C(=O)NC2(CCCCCCC2)C1=O)NC1CCCc2ccccc21 (stereo not drawn) was read as DT40 TDP1 no CPT -22%, TDP1 cell CPT -12%, HT1080-NT tox 12%, HT1080 IDH1KD tx 15% and IL-1B inflam inh 0.
Screening Cc1ccc(NC(=O)COC(=O)Cc2ccsc2)c(C)c1 returned DT40 TDP1 no CPT -13%, TDP1 cell CPT 1%, HT1080-NT tox 0%, HT1080 IDH1KD tx -2% and IL-1B inflam inh 8.
For CC1(c2ccc([N+](=O)[O-])cc2)Nc2ccccc2S1 (stereo not drawn) the results were DT40 TDP1 no CPT 0%, TDP1 cell CPT inconclusive, HT1080-NT tox inconclusive, HT1080 IDH1KD tx 21µM* and IL-1B inflam inh inconclusive.
c1cc2c3c(cccc3c1)-c1cnccc1-2 was read as DT40 TDP1 no CPT -24%, TDP1 cell CPT 15%, HT1080-NT tox -10%, HT1080 IDH1KD tx -12% and IL-1B inflam inh -66*.
`COc1ccc(N(CCC(=O)Nc2ccccc2F)S(=O)(=O)c2ccc(C)cc2C)cc1` gave DT40 TDP1 no CPT inconclusive, TDP1 cell CPT inconclusive, HT1080-NT tox 0%, HT1080 IDH1KD tx 0% and IL-1B inflam inh -1.
Screening COc1ccccc1NC(=S)NC1CCCCCCCCCCC1 returned DT40 TDP1 no CPT 21µM*, TDP1 cell CPT 10µM*, HT1080-NT tox -27%, HT1080 IDH1KD tx inconclusive and IL-1B inflam inh 5.
`Cc1c(CCC(C)C)c(=O)n2c([nH]c3ccccc32)c1C#N` gave DT40 TDP1 no CPT 5.8µM*, TDP1 cell CPT inconclusive, HT1080-NT tox -2%, HT1080 IDH1KD tx inconclusive and IL-1B inflam inh 19.
For Cc1ccccc1S(=O)(=O)Cc1ccc(C(=O)NCCCN2CCC(C)CC2)o1 the results were DT40 TDP1 no CPT 25%, TDP1 cell CPT -9%, HT1080-NT tox 9%, HT1080 IDH1KD tx 19% and IL-1B inflam inh -3.
Screening CCN(CCn1cccn1)Cc1nc(Cc2cccc(F)c2)no1 returned DT40 TDP1 no CPT -16%, TDP1 cell CPT 16%, HT1080-NT tox 6%, HT1080 IDH1KD tx -9% and IL-1B inflam inh -3.
`O=C(NCC(c1ccco1)S(=O)(=O)c1ccc(Cl)cc1)c1ccccc1F` (stereo not drawn) gave DT40 TDP1 no CPT 16µM* and TDP1 cell CPT inconclusive.

Source: PubChem BioAssay (National Center for Advancing Translational Sciences (NCATS))
